Reference: the supplement of paper PMC10849652
The full data set covers some 7,900 targets. This sample favours those with a hit. About 0.6% of all pairs of compound and target were hits. Values without a mark were called inactive.

Compound: NC(=O)c1cnc(N[C@@H]2CCCC[C@@H]2N)nc1Nc1cccc(-n2nccn2)c1
Experiment: log2 fold change, soluble protein after heating vs DMSO (PISA); higher = thermal stabilisation; K562 cells, 10 uM, 30 min; active = over 0.2 and 3.5 SD of the protein, either way, in both replicates (recomputed)
How it was run: (§1)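 Quantification of soluble protein used TMTpro 16plex LC-MS/MS, with channel sums equalised. Samples were the supernatant after 21,000xg for 90 min of pooled aliquots from K562 cells (2×10^6 cells/mL) treated with 10 μM compound for 30 min, heated for 3 min over 48°C-58°C, and extracted in PBS with 0.5% NP-40 at 4°C. Values, from duplicates, describe thermal stability against control samples on a log2 fold-change scale.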

Chain of UniProt Q8NBW4 (Q8NBW4 whole entry, looked up): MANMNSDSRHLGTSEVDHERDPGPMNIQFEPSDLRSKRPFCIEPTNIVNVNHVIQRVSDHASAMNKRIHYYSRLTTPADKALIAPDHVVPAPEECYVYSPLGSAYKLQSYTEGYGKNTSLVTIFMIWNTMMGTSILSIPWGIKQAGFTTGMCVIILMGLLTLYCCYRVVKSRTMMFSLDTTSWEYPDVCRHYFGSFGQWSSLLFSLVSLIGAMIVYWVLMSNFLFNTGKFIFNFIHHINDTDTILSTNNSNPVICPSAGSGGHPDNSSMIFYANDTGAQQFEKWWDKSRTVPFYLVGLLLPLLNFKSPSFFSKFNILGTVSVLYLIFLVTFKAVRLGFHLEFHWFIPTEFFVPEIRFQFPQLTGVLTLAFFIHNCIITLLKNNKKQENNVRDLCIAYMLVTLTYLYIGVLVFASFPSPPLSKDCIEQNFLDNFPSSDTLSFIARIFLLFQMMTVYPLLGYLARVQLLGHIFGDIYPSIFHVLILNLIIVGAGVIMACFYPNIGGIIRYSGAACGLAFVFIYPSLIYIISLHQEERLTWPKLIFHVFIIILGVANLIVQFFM
Chain of UniProt Q5T5C0 (Q5T5C0 whole entry, looked up): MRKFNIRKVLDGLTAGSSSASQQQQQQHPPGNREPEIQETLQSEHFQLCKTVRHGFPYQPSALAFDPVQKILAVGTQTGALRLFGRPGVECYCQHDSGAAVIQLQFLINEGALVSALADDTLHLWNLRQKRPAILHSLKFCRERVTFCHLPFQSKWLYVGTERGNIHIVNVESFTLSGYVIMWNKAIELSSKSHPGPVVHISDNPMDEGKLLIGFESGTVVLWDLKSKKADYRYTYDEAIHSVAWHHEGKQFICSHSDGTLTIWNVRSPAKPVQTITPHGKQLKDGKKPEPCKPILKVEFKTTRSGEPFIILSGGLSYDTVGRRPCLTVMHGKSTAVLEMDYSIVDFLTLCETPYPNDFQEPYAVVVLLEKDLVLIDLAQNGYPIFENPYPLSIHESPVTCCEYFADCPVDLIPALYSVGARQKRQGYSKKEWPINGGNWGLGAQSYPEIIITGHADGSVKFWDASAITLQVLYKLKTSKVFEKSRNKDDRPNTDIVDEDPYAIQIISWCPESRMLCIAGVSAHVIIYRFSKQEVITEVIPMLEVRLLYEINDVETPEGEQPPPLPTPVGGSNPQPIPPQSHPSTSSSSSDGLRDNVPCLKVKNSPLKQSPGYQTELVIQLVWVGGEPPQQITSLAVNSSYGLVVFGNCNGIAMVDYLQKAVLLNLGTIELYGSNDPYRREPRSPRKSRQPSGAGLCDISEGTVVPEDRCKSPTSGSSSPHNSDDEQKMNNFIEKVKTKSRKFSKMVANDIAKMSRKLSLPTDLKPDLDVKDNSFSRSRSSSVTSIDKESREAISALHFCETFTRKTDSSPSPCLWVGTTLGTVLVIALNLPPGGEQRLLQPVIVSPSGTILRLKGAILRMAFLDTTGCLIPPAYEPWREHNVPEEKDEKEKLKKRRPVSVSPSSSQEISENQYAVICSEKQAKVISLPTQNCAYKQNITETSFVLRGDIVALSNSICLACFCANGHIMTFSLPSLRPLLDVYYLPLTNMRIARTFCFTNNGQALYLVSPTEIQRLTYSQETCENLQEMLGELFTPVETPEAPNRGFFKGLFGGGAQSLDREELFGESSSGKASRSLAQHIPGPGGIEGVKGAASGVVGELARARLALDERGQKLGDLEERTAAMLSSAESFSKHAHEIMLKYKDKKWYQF
Chain of UniProt Q05519 (Q05519 whole entry, looked up): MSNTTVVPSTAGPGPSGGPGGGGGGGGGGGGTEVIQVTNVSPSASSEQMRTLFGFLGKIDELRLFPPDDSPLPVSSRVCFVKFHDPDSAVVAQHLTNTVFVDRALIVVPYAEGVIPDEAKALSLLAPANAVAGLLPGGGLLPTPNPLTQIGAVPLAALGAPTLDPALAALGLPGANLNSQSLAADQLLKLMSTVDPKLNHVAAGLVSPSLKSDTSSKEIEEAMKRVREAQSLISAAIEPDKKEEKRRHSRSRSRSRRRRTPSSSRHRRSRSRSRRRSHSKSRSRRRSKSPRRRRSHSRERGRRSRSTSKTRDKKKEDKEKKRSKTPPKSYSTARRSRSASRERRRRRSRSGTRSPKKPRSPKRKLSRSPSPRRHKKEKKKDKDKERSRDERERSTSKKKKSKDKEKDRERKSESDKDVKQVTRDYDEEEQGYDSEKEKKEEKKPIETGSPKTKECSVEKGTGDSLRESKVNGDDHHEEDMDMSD
Chain of UniProt Q8N1S5 (Q8N1S5 whole entry, looked up): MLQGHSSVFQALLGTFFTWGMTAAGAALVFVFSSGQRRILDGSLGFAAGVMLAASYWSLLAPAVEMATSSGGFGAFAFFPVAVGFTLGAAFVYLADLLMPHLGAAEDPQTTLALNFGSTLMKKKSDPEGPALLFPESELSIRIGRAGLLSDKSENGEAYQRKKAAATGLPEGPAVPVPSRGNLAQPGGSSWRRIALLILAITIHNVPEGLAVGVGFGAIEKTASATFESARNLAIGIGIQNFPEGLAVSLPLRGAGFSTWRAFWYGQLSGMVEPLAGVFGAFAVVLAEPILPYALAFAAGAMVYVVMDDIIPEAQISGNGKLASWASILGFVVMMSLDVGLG
Chain of UniProt Q9NRS6 (Q9NRS6 whole entry, looked up): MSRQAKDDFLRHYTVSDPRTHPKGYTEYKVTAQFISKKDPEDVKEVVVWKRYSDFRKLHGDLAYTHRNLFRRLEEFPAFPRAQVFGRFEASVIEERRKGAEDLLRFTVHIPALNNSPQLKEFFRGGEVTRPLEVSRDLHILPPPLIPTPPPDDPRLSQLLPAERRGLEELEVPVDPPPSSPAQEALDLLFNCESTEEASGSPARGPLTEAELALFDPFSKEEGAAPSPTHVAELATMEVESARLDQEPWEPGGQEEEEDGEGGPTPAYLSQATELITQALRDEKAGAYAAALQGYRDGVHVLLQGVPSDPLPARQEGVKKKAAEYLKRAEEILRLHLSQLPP
Chain of UniProt P78382 (P78382 whole entry, looked up): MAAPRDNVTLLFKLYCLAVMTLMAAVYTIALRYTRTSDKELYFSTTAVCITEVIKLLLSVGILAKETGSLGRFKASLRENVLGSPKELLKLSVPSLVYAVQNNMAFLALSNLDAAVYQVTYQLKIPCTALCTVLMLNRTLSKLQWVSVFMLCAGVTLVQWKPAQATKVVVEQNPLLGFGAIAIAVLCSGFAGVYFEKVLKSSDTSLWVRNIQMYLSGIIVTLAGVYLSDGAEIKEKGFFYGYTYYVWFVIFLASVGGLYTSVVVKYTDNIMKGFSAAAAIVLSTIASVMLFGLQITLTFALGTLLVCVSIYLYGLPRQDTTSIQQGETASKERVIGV
Chain of UniProt Q92609 (Q92609 whole entry, looked up): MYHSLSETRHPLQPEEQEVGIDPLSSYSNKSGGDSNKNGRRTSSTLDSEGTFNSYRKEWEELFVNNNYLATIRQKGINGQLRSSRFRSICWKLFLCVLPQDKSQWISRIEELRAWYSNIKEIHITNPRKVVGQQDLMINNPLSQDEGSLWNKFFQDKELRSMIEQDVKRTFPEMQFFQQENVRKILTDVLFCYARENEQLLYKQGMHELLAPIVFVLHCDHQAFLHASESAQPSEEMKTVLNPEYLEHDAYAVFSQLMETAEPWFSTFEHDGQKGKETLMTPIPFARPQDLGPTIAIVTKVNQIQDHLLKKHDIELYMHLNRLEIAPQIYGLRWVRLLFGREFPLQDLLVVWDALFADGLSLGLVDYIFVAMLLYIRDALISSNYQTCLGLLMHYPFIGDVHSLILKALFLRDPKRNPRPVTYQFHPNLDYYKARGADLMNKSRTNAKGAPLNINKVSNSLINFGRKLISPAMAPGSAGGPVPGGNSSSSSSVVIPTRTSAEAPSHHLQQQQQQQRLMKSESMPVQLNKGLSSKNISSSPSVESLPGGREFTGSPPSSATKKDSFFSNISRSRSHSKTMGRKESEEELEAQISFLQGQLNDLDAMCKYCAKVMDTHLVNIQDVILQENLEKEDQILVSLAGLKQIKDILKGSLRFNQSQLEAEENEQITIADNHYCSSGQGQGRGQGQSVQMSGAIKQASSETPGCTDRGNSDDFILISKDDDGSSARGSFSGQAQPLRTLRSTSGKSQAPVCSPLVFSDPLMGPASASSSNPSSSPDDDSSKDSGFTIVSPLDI
Chain of UniProt Q969Z0 (Q969Z0 whole entry, looked up): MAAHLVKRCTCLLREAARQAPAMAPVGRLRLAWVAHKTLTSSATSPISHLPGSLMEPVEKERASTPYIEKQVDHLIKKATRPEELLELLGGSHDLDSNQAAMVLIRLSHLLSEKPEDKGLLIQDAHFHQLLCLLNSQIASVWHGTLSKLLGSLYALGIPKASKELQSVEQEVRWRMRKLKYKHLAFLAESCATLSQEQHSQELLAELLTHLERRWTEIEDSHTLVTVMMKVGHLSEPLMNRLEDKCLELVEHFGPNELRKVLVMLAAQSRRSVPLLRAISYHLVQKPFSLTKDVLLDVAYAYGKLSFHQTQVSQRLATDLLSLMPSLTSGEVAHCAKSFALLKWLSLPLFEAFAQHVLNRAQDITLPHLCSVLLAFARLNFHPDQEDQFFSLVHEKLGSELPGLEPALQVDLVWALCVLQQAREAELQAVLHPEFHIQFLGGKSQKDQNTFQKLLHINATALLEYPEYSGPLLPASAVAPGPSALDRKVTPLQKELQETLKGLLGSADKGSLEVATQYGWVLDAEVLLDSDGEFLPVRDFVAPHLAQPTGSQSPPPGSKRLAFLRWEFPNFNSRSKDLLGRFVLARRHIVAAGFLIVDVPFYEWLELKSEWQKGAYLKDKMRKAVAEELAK
Chain of UniProt Q16629 (Q16629 whole entry, looked up): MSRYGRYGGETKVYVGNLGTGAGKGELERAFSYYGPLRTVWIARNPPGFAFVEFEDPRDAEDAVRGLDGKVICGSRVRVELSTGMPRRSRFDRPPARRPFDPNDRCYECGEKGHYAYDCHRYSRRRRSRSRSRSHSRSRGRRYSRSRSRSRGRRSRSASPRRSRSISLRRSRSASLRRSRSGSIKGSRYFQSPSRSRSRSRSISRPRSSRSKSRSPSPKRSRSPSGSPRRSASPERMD
Chain of UniProt Q9H4I9 (Q9H4I9 whole entry, looked up): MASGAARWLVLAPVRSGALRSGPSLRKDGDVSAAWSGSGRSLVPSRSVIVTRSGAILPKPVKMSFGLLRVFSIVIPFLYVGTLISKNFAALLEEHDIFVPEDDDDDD

| Target | log2 fold change |
| --- | --- |
| TCERG1 (UniProt O14776) | -0.075 |
| SPCS2 (UniProt Q15005) | -0.002 |
| TK1 (UniProt K7ERV3) | -0.054 |
| SP3 (UniProt Q02447) | -0.011 |
| STARD3 (UniProt Q14849) | 0.079 |
| SRSF6 (UniProt Q13247) | 0.038 |
| SPTBN1 (UniProt Q01082) | -0.04 |
| SNX15 (UniProt Q9NRS6) | -0.135 |
| SLC29A3 (UniProt Q9BZD2) | -0.124 |
| SRSF11 (UniProt Q05519) | -0.032 |
| SLC35B4 (UniProt Q969S0) | -0.052 |
| SLC27A2 (UniProt O14975) | -0.091 |
| SPPL2B (UniProt Q8TCT7) | 0.009 |
| SMPD4 isoform 4 (UniProt Q9NXE4) | -0.075 |
| SLC9A6 isoform 2 (UniProt Q92581) | 0.016 |
| TGFBI (UniProt Q15582) | -0.136 |
| TACC2 (UniProt O95359) | -0.027 |
| STXBP5 (UniProt Q5T5C0) | -0.022 |
| STOM (UniProt P27105) | -0.043 |

| Target | log2 fold change |
| --- | --- |
| SRSF7 (UniProt Q16629) | 0.13 |
| SYNE2 isoform 2 (UniProt Q8WXH0) | -0.172 |
| SLC38A9 (UniProt Q8NBW4) | 0.009 |
| TBRG4 (UniProt Q969Z0) | -0.172 |
| SMARCA4 (UniProt P51532) | -0.056 |
| TFR2 (UniProt Q9UP52) | -0.004 |
| TECR (UniProt Q9NZ01) | -0.071 |
| SRSF10 (UniProt O75494) | -0.096 |
| TBC1D5 isoform 2 (UniProt Q92609) | -0.103 |
| SRP68 (UniProt Q9UHB9) | -0.08 |
| SYMPK (UniProt Q92797) | 0.012 |
| STEAP3 isoform 2 (UniProt Q658P3) | 0.076 |
| SLC25A4 (UniProt P12235) | -0.035 |
| SLC39A11 (UniProt Q8N1S5) | -0.027 |
| TMBIM6 isoform 2 (UniProt P55061) | -0.119 |
| SMDT1 (UniProt Q9H4I9) | 0.032 |
| SLC35A1 (UniProt P78382) | -0.015 |
| TIPRL (UniProt O75663) | -0.114 |

Compound: NC1(c2ccc(-c3nc4ccn5c(=O)[nH]nc5c4cc3-c3ccccc3)cc2)CCC1
Experiment: as above
How it was run: as §1

| Target | log2 fold change |
| --- | --- |
| TCERG1 (UniProt O14776) | -0.123 |
| SPCS2 (UniProt Q15005) | -0.072 |
| TK1 (UniProt K7ERV3) | -0.005 |
| SP3 (UniProt Q02447) | -0.033 |
| STARD3 (UniProt Q14849) | -0.236 |
| SRSF6 (UniProt Q13247) | 0.191 |
| SPTBN1 (UniProt Q01082) | -0.041 |
| SNX15 (UniProt Q9NRS6) | -0.048 |
| SLC29A3 (UniProt Q9BZD2) | -0.304 |
| SRSF11 (UniProt Q05519) | -0.063 |
| SLC35B4 (UniProt Q969S0) | -0.094 |
| SLC27A2 (UniProt O14975) | 0.007 |
| SPPL2B (UniProt Q8TCT7) | -0.031 |
| SMPD4 isoform 4 (UniProt Q9NXE4) | -0.141 |
| SLC9A6 isoform 2 (UniProt Q92581) | -0.091 |
| TGFBI (UniProt Q15582) | -0.116 |
| TACC2 (UniProt O95359) | -0.052 |
| STXBP5 (UniProt Q5T5C0) | -0.145 |
| STOM (UniProt P27105) | -0.069 |

| Target | log2 fold change |
| --- | --- |
| SRSF7 (UniProt Q16629) | 0.525 |
| SYNE2 isoform 2 (UniProt Q8WXH0) | 0.087 |
| SLC38A9 (UniProt Q8NBW4) | -0.113 |
| TBRG4 (UniProt Q969Z0) | -0.58 |
| SMARCA4 (UniProt P51532) | 0.048 |
| TFR2 (UniProt Q9UP52) | -0.601 (active) |
| TECR (UniProt Q9NZ01) | -0.087 |
| SRSF10 (UniProt O75494) | 0.444 |
| TBC1D5 isoform 2 (UniProt Q92609) | -0.233 |
| SRP68 (UniProt Q9UHB9) | -0.094 |
| SYMPK (UniProt Q92797) | -0.287 |
| STEAP3 isoform 2 (UniProt Q658P3) | -0.042 |
| SLC25A4 (UniProt P12235) | -0.056 |
| SLC39A11 (UniProt Q8N1S5) | -0.085 |
| TMBIM6 isoform 2 (UniProt P55061) | 0.189 |
| SMDT1 (UniProt Q9H4I9) | -0.061 |
| SLC35A1 (UniProt P78382) | -0.069 |
| TIPRL (UniProt O75663) | -0.209 (active) |
